In all, about 300,000 compounds went through this assay and about 2,500 (0.83%) were called active.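 How the source made its calls: active means inhibition above the mean of all tested compounds plus 3 SD, set per screening campaign (cut at about 24% in these data); inactive means the rest.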 The entries come from a sample that favours actives as a whole.
What follows are compounds tested on tRNA 2'-phosphotransferase TPT1 (Candida albicans SC5314) (assay: Candida albicans TPT1 enzyme inhibitors, primary screen, biochemical, fluorescence polarization (AID 1962;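 further: plate controls were DMSO alone for no effect and ferristatin control at 100 nM for full effect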)). Details: recombinant caTPT1, FP RNA substrate dephosphorylation; at 5 µM; hits give high values.

With `COc1ccc(/C=C2\SC(=O)N(CCC(=O)NC3CCS(=O)(=O)C3)C2=O)cc1` (centres undefined) as the compound, how does the inhibition read?
Its inhibition is -0.19% (inactive).

With `Cc1cccc(COc2ccccc2/C=N/Nc2ccc([N+](=O)[O-])cc2)c1` as the compound, how does the inhibition read?
Its inhibition is 92.1% (active).

How did the inhibition turn out when `C/C(=N\Nc1nc(N2CCOCC2)nc(N2CCOCC2)n1)c1ccc([N+](=O)[O-])cc1` was run?
Its inhibition is 0.13% (inactive).

How did the inhibition turn out when `O=C(c1cccc(Br)c1)N1CCN(C2=NS(=O)(=O)c3ccccc32)CC1` was run?
Its inhibition is 0.45% (inactive).

Which inhibition does the source give for `Fc1cc(F)c2nc(Nc3nc4c(F)cccc4s3)sc2c1` here?
The inhibition was -0.65% (inactive).

With `Cc1ccc(-c2nn(-c3ccccc3)cc2/C=C2\SC(=S)N(CCCCCC(=O)O)C2=O)o1` as the compound, how does the inhibition read?
The inhibition was 49.2% (active).

`CC(NC(=S)Nc1ccccc1)C(c1cccs1)N1CCOCC1` (centres undefined) was tested. Which inhibition did it give?
The inhibition was -0.68% (inactive).

Which inhibition does the source give for `O=C(O)c1ccc(N/N=C/c2ccc3ncccc3c2)cc1` here?
Its inhibition is -4.36% (inactive).

How did the inhibition turn out when `CCN1CCN(C(=O)Cn2nc(C)n3c(cc4c(OC)cccc43)c2=O)CC1` was run?
Its inhibition is 1.92% (inactive).

Which inhibition does the source give for `CCC(C)CN1CCC(CO)(Cc2ccccc2Cl)CC1` (centres undefined) here?
The inhibition was -0.69% (inactive).

How did the inhibition turn out when `COc1cc(/C=C2/C(=O)NN(c3cccc(Cl)c3)C2=O)cc(Br)c1O` was run?
Its inhibition is 130% (active).

Which inhibition does the source give for `Cc1ccc(CNC(=O)c2cc(-c3ccccc3C)n(CC3CC(c4cccc([N+](=O)[O-])c4)=NO3)n2)cc1` (centres undefined) here?
The inhibition was -1.39% (inactive).

`COc1ccc(Cn2c(=O)cc(C)[nH]c2=S)cc1` was tested. Which inhibition did it give?
The inhibition was -2.44% (inactive).

For `O=C(COC(=O)c1cnccn1)Nc1cccc2ccccc12`, which inhibition is on record?
Its inhibition is -2.21% (inactive).

With `CCOC(=O)c1cc(NC(=O)c2cccnc2)ccn1` as the compound, how does the inhibition read?
Its inhibition is -2.33% (inactive).

For `Cc1ccc(Cc2nnc(SCC(=O)Nc3ccccc3C)[nH]c2=O)cc1`, which inhibition is on record?
Its inhibition is 1.69% (inactive).

For `CN1/C(=C\C=C2\N=C(c3ccc(F)cc3)OC2=O)C(C)(C)c2ccccc21`, which inhibition is on record?
Its inhibition is 110% (active).

For `N#C/C(=C/c1ccc(N2CCOCC2)o1)C(=O)N1CCOCC1`, which inhibition is on record?
Its inhibition is 158% (active).

With `COC(=O)c1[nH]c2cccc(C)c2c1NC(=O)CN1CCCc2ccccc21` as the compound, how does the inhibition read?
Its inhibition is 29% (active).

For `Cc1ccc(C(=O)C(=S)N2CCOCC2)cc1`, which inhibition is on record?
Its inhibition is 0.27% (inactive).

How did the inhibition turn out when `COc1ccc(/C=C(\C#N)C(=O)ONC2=NCCCCC2)cc1` was run?
Its inhibition is 0.43% (inactive).

How did the inhibition turn out when `CCC(=O)N1c2ccc(S(=O)(=O)NCc3ccco3)cc2CC1C` (centres undefined) was run?
Its inhibition is -4.88% (inactive).

Which inhibition does the source give for `COc1cccc(/C=C(/CC(=O)Nc2ccc(N3CCOCC3)cc2)c2nc3ccccc3s2)c1` here?
Its inhibition is 9.31% (inactive).

With `CCn1c(/C=C/c2ccc([N+](=O)[O-])o2)nc2ccccc2c1=O` as the compound, how does the inhibition read?
The inhibition was 25.2% (active).

For `CCOC(=O)c1ccccc1CN1C(=O)c2ccccc2S1(=O)=O`, which inhibition is on record?
The inhibition was -6.64% (inactive).

How did the inhibition turn out when `Cc1ccc(C)c2[nH]c(=O)c(CCNC(=O)c3cccs3)cc12` was run?
The inhibition was -3.33% (inactive).

With `CC(=O)c1sc(N/N=C\c2ccc(C)cc2)nc1C` as the compound, how does the inhibition read?
The inhibition was 17.2% (inactive).

For `O=C(Nc1ccc(S(=O)(=O)Nc2nccs2)cc1)c1cc(-c2ccncc2)nc2ccccc12`, which inhibition is on record?
The inhibition was 42.7% (active).

With `OCC[C@H]1C[C@@H](O)[C@H](O)[C@]2(OCCCc3ccccc32)O1` as the compound, how does the inhibition read?
The inhibition was -4.69% (inactive).

For `Nn1c(SCC(=O)Nc2nccs2)nncc1=O`, which inhibition is on record?
The inhibition was 0.93% (inactive).

Which inhibition does the source give for `O=C(N/N=C/c1c[nH]c2ccccc12)c1ccccc1O` here?
The inhibition was -1.65% (inactive).

How did the inhibition turn out when `COc1ccc(/C=C(\NC(=O)c2ccccc2)C(=O)NCCN2CCOCC2)cc1OC` was run?
The inhibition was -0.34% (inactive).

With `O=C(Nn1c(-c2ccccc2)nc2ccccc2c1=O)c1ccc([N+](=O)[O-])cc1` as the compound, how does the inhibition read?
The inhibition was -2.22% (inactive).

For `Cc1cc(/C=C2/C(=N)N3C(=NC2=O)SN=C3S(C)(=O)=O)c(C)n1-c1ccccc1`, which inhibition is on record?
Its inhibition is 4.75% (inactive).

How did the inhibition turn out when `NC(=O)c1c(NC(=O)c2ccccc2)sc2c1CCCC2` was run?
The inhibition was 1.25% (inactive).

`CN(c1ccc(OCC(=O)OCC(=O)Nc2cccc([N+](=O)[O-])c2)cc1)S(=O)(=O)c1ccc(F)cc1` was tested. Which inhibition did it give?
The inhibition was -1.05% (inactive).

For `C#CCOCCOCCOCCNc1nc(N2CCN(C(=O)CCCCCCCCCCNC(=O)[C@H]([C@@H](C)CC)n3cc(CCCCN=C(N)N)nn3)CC2)nc(N2CCN(C(=O)CCCCCCCCCCNC(=O)[C@H](CO)n3cc(CCCSC)nn3)CC2)n1`, which inhibition is on record?
The inhibition was -0.55% (inactive).

For `COc1ccc(/C=C2\SC(=S)N(CCC(=O)Nc3ccccn3)C2=O)cc1OC`, which inhibition is on record?
Its inhibition is 1.07% (inactive).

For `CC(C(=O)N1CCN(c2ccccc2F)CC1)c1ccc([N+](=O)[O-])cc1` (centres undefined), which inhibition is on record?
The inhibition was 0.08% (inactive).
